The whole screen tested about 290,000 compounds, of which about 3,000 (1%) were called active. Cut-off read from the data, not from the text of the source: active = inhibition mostly above about 36% (no sharp cut-off); inactive = mostly below about 34%. The list comes from a sample in which actives are over-represented; it also holds similar structures and randomly drawn compounds.

This experiment in a line: inhibition of NOD1-driven NF-kB reporter – cell-based, luminescence, uHTS, primary screen (AID 1578).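 Note: HEK-293T reporter cells stimulated with the NOD1 agonist gamma-tri-DAP.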 Particulars: NOD1-driven NF-kB luciferase reporter cells, at 4 µM, stronger effect = higher value.
In the case of `CC(C)N=c1scc(-c2cccs2)n1/N=C/c1ccc(O)c(O)c1O`, the inhibition is 54.6% (inactive).

On to `CCC(C(=O)NC(C)c1ccccc1)C(=O)NC(C)c1ccccc1` (stereo unspecified), for which the inhibition is -9.8% (inactive).

Regarding `Cc1ccc2cc(CCl)c(Cl)nc2c1`, the inhibition was 50.2% (active).

With `C=CCNc1nc(C(=O)OCC(=O)c2ccc(C)c([N+](=O)[O-])c2)cs1`, the inhibition was -31.1% (inactive).

For `CC(C)Cc1ccc(C(C)C(=O)O)cc1` (stereo unspecified), the inhibition is -13.2% (inactive).

As to `COc1ccc(CN(C)S(=O)(=O)c2nnc(NC(=O)c3cccc(OC)c3)s2)cc1`, the inhibition is 7.1% (inactive).

Turning to `COCCn1c(C)cc(C2=NNC(=Nc3ccc(OC)cc3)SC2)c1C`, the inhibition was -3.2% (inactive).

Turning to `COC(=O)c1cccc(NC(=O)/C(=C\c2ccccc2)NC(=O)c2ccccc2Cl)c1`, the inhibition was -35.1% (inactive).

Turning to `O=C(CC1COc2ccccc2O1)Nc1ccccn1` (stereo unspecified), the inhibition is -29.1% (inactive).

Consider `COc1cccc2c1cc1c(=O)n(CC(=O)N3CCCCCC3)nc(C)n12`, for which the inhibition was -16% (inactive).

`CCN(CC)C(=S)NC(=O)c1ccc(F)cc1`: the inhibition was -25% (inactive).

As for `O=C(Oc1c(Cl)cc(Cl)c2cccnc12)c1cccc([N+](=O)[O-])c1`, the inhibition is 105% (active).

As to `COc1cc(C2NC(=O)NC(C)=C2C(C)=O)ccc1O` (stereo unspecified), the inhibition was 7.8% (inactive).

Turning to `CCCCOc1ccc(CN2CCSCC2)cc1`, the inhibition was -28.4% (inactive).

`CCN1C(=O)/C(=c2\o/c(=C3\C=Cc4ccccc4N3CC)c(=O)n2CC)SC1=S`: the inhibition is 4.4% (inactive).

For the compound `N#C/C(=C(/O)c1ccc2c(c1)OCO2)c1nc2cc(C(F)(F)F)ccc2s1`, the inhibition was 86.4% (active).

For `COc1ccc(-c2cc(-c3ccccc3)nc(SC(C)C(=O)O)c2C#N)cc1` (stereo unspecified), the inhibition is -21.4% (inactive).

`OCCN1CCN(CC(O)COC(c2ccc(F)cc2)c2ccc(F)cc2)CC1` (stereo unspecified): the inhibition was -11.1% (inactive).

`Cc1cccc(N2CCN(c3ccc4cc(S(=O)(=O)N5CCCCC5)ccc4n3)CC2)c1C`: the inhibition was 25.6% (inactive).

For the compound `COc1cc(C(=O)N2CCCCCCC2)ccc1OC1CCN(C(C)=O)CC1`, the inhibition is -27.7% (inactive).

For `O=C(c1cccc(Oc2ccc([N+](=O)[O-])cc2Cl)c1)N1CCOCC1`, the inhibition was -7.9% (inactive).

`CN1CCCN(C(=O)/C=C/c2ccc(F)cc2)CC1`: the inhibition is -22.5% (inactive).

On to `CC(C)OCCCNC(=O)c1cc(-c2cccnc2)nc2ccccc12`, for which the inhibition is -6.7% (inactive).

With `Cc1c(C(C)(C)C)s/c(=N/S(=O)(=O)c2ccccc2)n1C`, the inhibition is 3% (inactive).

`CC(C)C1Nc2ccc(C(=O)NCc3ccco3)cc2NC1=O` (stereo unspecified): the inhibition was -8.3% (inactive).

Consider `COc1ccc(N(Cc2ccccc2)C(=O)CSc2nnc(Cn3nnc4ccccc43)o2)cc1`, for which the inhibition is -12.4% (inactive).

For `C=CCn1c2ccccc2c2nnc(SCCN3CCCCC3)nc21`, the inhibition is 33.2% (inactive).

With `Cc1nc2ccc(NC(=O)c3ccc(S(=O)(=O)N(C)c4ccccc4)cc3)cc2s1`, the inhibition is 17.6% (inactive).

For `O=C(CC1C(=O)NCCN1Cc1ccc(-c2ccccc2)cc1)NCCCn1ccnc1` (stereo unspecified), the inhibition is -4.4% (inactive).

With `Cc1csc(NC(=O)c2ccc(N3CCCC3=O)cc2)n1`, the inhibition was 39.5% (active).

Take `CC1CCN(c2ccc([N+](=O)[O-])cc2C(=O)O)CC1`: the inhibition is -6.6% (inactive).

With `COc1ccccc1NS(=O)(=O)c1cc(NC(=O)c2ccc3ccccc3n2)ccc1Cl`, the inhibition was -24.5% (inactive).

As for `CCOc1ccc(N(C)c2ccc(/C=C3/SC(=S)NC3=O)cc2)cc1`, the inhibition is 43.6% (inactive).

With `COc1ccc(CC(=O)NC2CCN(Cc3nnnn3C(C)(C)C)CC2)cc1OC`, the inhibition is -12.7% (inactive).

For `CC(NS(=O)(=O)c1ccc(NC(=O)N2CCCCC2)cc1)c1ccccc1` (stereo unspecified), the inhibition is -19.3% (inactive).

Turning to `O=C(O)c1ccc(NS(=O)(=O)c2cccc(C(=O)Nc3ccc(Br)cc3)c2)cc1`, the inhibition is -13.1% (inactive).

`CC1CN(S(=O)(=O)c2ccc(C(=O)Nc3ccc(S(=O)(=O)Nc4ncccn4)cc3)cc2)CC(C)O1` (stereo unspecified): the inhibition is -34.7% (inactive).

As for `CC(=O)c1c(C)[nH]c(C(=O)Nc2nc(C)cs2)c1C`, the inhibition was 12.4% (inactive).

As to `CCc1ccc2c(CN3CCN(S(=O)(=O)c4ccc5c(c4)OCCO5)CC3)cc(=O)oc2c1`, the inhibition was -2.7% (inactive).

As for `O=C(Cc1ccccc1)NCc1ccc(-n2cccc2)cc1`, the inhibition was 48.6% (active).

`C=CCn1c(COc2ccccc2)nnc1SC(C)C(=O)N/N=C/c1cc(Cl)ccc1O` (stereo unspecified): the inhibition is 2% (inactive).

Turning to `Cc1cc(Cl)ccc1NC(=S)N1CCN(Cc2ccccc2)CC1`, the inhibition was -13.4% (inactive).

With `CC1CN(C(=O)CCC(=O)NCCCN2C(C)CCCC2C)c2ccccc2O1` (stereo unspecified), the inhibition was 26.4% (inactive).

For the compound `CCC(C)(C(=O)NC1CCCCC1)N(C(=O)CNC(C)=O)c1c(C)n(C)n(-c2ccccc2)c1=O` (stereo unspecified), the inhibition is -13.9% (inactive).

For `CCOC(=O)c1cnn(-c2ccccc2)c1-n1cccc1C(=O)C(=O)Nc1ccccc1`, the inhibition was -28.7% (inactive).

On to `Cc1ccc(S(=O)(=O)N2CCN(C(=O)c3sccc3-c3ccccc3)CC2)cc1`, for which the inhibition was -24.8% (inactive).

For the compound `O=C(NC1CC1)c1ccc(CS(=O)c2ccccc2)o1` (stereo unspecified), the inhibition was -19% (inactive).

Regarding `CCN1/C(=C\C(C)=O)Sc2ccc(OC)cc21`, the inhibition is 16.9% (inactive).

On to `O=S1(=O)CCOCCCN1Cc1ccccc1`, for which the inhibition is -16.6% (inactive).

With `Cc1nc(NC(=O)/C=C/c2ccccc2)n[nH]1`, the inhibition was 51.1% (inactive).

For `CC(C)[C@H](NC(=O)[C@@H]1Cc2ccccc2CN1)C(=O)NC1CCCCC1`, the inhibition is -12.1% (inactive).

As for `O=S(=O)(c1ccccc1)N(Cc1ccccc1)c1ccccn1`, the inhibition was -18.3% (inactive).

In the case of `O=C(CSc1nnnn1-c1ccccc1)Nc1ccccc1`, the inhibition is -15.6% (inactive).

As to `CCC(Oc1ccccc1OC)C(=O)N1CC(=O)Nc2ccccc21` (stereo unspecified), the inhibition is 29% (inactive).

For `COc1ccccc1N/C(N)=N/c1nc(CSc2ccc(C)cc2)cc(=O)[nH]1`, the inhibition is 53% (active).

In the case of `CSC1=C(C#N)C(=O)NC(c2ccc(Cl)cc2)S1` (stereo unspecified), the inhibition is 45% (active).

Consider `COc1ccc(/C=C2\SC(=S)N(CCC(=O)N3CCCCC3)C2=O)cc1`, for which the inhibition was 13.7% (inactive).

As for `CC(C)[C@@H]1COC(c2cccc(C3=N[C@H](C(C)C)CO3)n2)=N1`, the inhibition is 11.3% (inactive).

Consider `O=C(O)c1ccc(N/N=C/c2c(F)cccc2Cl)cc1`, for which the inhibition is 26.1% (active).

For `CCOc1ccc2nc(SCC(=O)NC(=O)C(C)C)sc2c1`, the inhibition is -13.9% (inactive).

`Cc1ccc(-c2nc3cnccn3c2Nc2ccccc2)o1`: the inhibition was -18.2% (inactive).

In the case of `CC(=O)c1ccc(N2CCN(S(=O)(=O)c3ccc4c5c3CC(=O)N5CC(C)S4)CC2)cc1` (stereo unspecified), the inhibition was -20.1% (inactive).

As to `COCC(=O)N1CCC(n2nnc3cc(C(F)(F)F)ccc32)CC1`, the inhibition was -11.5% (inactive).

In the case of `Cc1ccc(CN(C)C(=O)CCc2c[nH]c3ccccc23)o1`, the inhibition is -18.4% (inactive).

`O=C(CSc1ccccc1)NC1=NCCS1`: the inhibition is -5.2% (inactive).

On to `Cc1ccc(NNC(=O)CCc2ccccc2)c(C)c1`, for which the inhibition is -5% (inactive).

Turning to `Cc1cc(C)c2nc3nc(C)cc(C)c3c(N)c2c1`, the inhibition is -26.5% (inactive).

On to `COc1ccc(C(C(=O)NC2CCCCC2)N(C(=O)c2ccco2)c2ccccc2C(C)=O)cc1OC` (stereo unspecified), for which the inhibition is -17.6% (inactive).

With `CCOC(=O)N1CCN(C(=O)c2ccc(Cn3c(=S)[nH]c4cc(C(=O)OC)ccc4c3=O)cc2)CC1`, the inhibition is -11% (inactive).

Regarding `COCC1CCN(C(=O)c2cc(COc3ccc(OC)c4ccccc34)on2)C1` (stereo unspecified), the inhibition was -73.2% (inactive).

For `Cc1ccc(C)c(NC(=O)CN(C)C(=O)CSC(C)C(=O)Nc2cc(C)on2)c1` (stereo unspecified), the inhibition was -0.8% (inactive).

With `COc1ccc(Cc2n[nH]c(=S)n2Cc2ccccc2)cc1Cl`, the inhibition is 44.7% (active).

On to `Cc1cc(C(=O)CSc2nnnn2-c2ccccc2)c(C)n1CCc1ccccc1`, for which the inhibition is -52.2% (inactive).

For `c1csc(-c2ccc(N3CCOCC3)nn2)c1`, the inhibition is -11.8% (inactive).

On to `CCOc1ccc(/C=N/NC(=O)C(=O)N2CCCCCC2)c2ccccc12`, for which the inhibition was 12% (inactive).

With `Cc1ccc(C(=O)CCC(=O)Nc2ccc(Cl)c(S(=O)(=O)Nc3cccc(Cl)c3)c2)cc1`, the inhibition was 19.9% (inactive).

As for `Oc1[nH]c2ccc(Br)cc2c1N=NC(=S)N1CCOCC1`, the inhibition is 99% (active).

Consider `Cc1onc(-c2ccccc2Cl)c1C(=O)OCC(=O)c1c(N)n(C)c(=O)n(C)c1=O`, for which the inhibition was -8.2% (inactive).

On to `CC1=CN2C(=N)/C(=C/c3ccc(C)o3)C(=O)N=C2S1`, for which the inhibition was -39.8% (inactive).

In the case of `Cc1ccc2nc(NC(=O)c3ccc(OCC4CCCO4)cc3)sc2c1` (stereo unspecified), the inhibition was 3.2% (inactive).

Take `Cc1ccc(C)c(OC(=O)c2cccnc2)c1`: the inhibition was -20.5% (inactive).

Consider `Cc1cccc(N=c2oc3cc(O)ccc3cc2C(N)=O)c1`, for which the inhibition was 44.6% (inactive).

As for `COc1ccc(CCNC(=O)CSc2nnc(CNC(=O)c3ccccc3F)o2)cc1OC`, the inhibition is -6.3% (inactive).

Turning to `N#CCCn1cc(/C=C/C(=O)O)c(-c2ccc(F)cc2)n1`, the inhibition is -31.6% (inactive).

As to `COc1ccc(NC(=O)[C@@H]2[C@@H]3C(=O)N(C4CCCCC4)C(=O)[C@@H]3C3c4ccccc4C=CN32)cc1` (stereo partly specified), the inhibition is -4.8% (inactive).

`Oc1ccc(/C=N/Nc2ccnc3cc(Cl)ccc23)c(O)c1O`: the inhibition is -3.8% (inactive).

As for `COc1ccc(CCNC(=O)CSc2ccc(-c3ccco3)nn2)cc1OC`, the inhibition was -15.4% (inactive).

Regarding `CCOC(=O)Cc1nnc(NC(=O)CSc2nnc3c(n2)[nH]c2ccccc23)s1`, the inhibition was 19% (inactive).

`Nc1nc(NCC(=O)O)nc(NCc2ccccc2)c1[N+](=O)[O-]`: the inhibition is -13.3% (inactive).

For `COc1ccc(N(CC(=O)Nc2ccc3c(c2)OCCO3)S(C)(=O)=O)c(OC)c1`, the inhibition was -7.6% (inactive).

Regarding `COc1cccc(C2Nc3ccccc3NC3=C2C(=O)CC(C)(C)C3)c1OC` (stereo unspecified), the inhibition is -8.8% (inactive).

On to `O=C1CCC(c2ccccc2)N1C(=O)c1cccnc1` (stereo unspecified), for which the inhibition was -12.6% (inactive).

Take `c1ccc(CCSc2ncnc3nc[nH]c23)cc1`: the inhibition was -1.6% (inactive).

Turning to `COc1ccc(C2CC(c3cccs3)=NN2S(C)(=O)=O)cc1OC` (stereo unspecified), the inhibition was -25.1% (inactive).

As for `CCOc1ccc(C(=O)CCN2CCCCCC2)cc1`, the inhibition was 70.2% (active).

With `COc1ccc(NC(=O)CSc2nc(N)c(NC(=O)c3cccs3)c(=O)[nH]2)cc1`, the inhibition was -4.6% (inactive).

For `C#CCNC(=O)C1=C[C@@H](c2cn(C(C)=O)c3ccccc23)C[C@@H](OCc2ccc(CO)cc2)O1`, the inhibition is -23.5% (inactive).

As for `O=C(O)CN1CCCCCC1=O`, the inhibition is -31.2% (inactive).

Turning to `CCC(C(=O)N1CCN(c2ncccn2)CC1)c1ccccc1` (stereo unspecified), the inhibition is 4.2% (inactive).

Regarding `O=c1o[nH]c(-c2ccccc2)c1N=Nc1c(F)cccc1Cl`, the inhibition was 37% (active).

On to `CCN(CC1CCCN(CCc2cccc(F)c2)C1)C(=O)c1ccc(CSC)o1` (stereo unspecified), for which the inhibition was -11% (inactive).

Usually inhibition stands for the change of the read-out against control, counted positive when it falls.
